HTT aggregate: inhibitors of mutant huntingtin aggregate formation in PC12 cells | PC12 HttQ103-GFP aggregates, Acumen cytometry, 40 h | Potency, µM (series often up to 46.1 µM), inactives show top-dose activity change, negative = inhibition, hits mostly inhibitors | AID 1688 | 220,000 tested, 1.1% active; further: potency means the concentration at half of the fitted maximal effect; on the % scale 0 is the no-effect control and ±100 the full control effect; nearly all actives have a fitted effect of over 60% in size
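Inducible Q103 Huntingtin exon 1–GFP PC12 line, 1500 cells/well in phenol red free DMEM with 5% equine and 5% calf serum. Tebufenozide 100 nM induced expression; compounds titrated; aggregates quantified by cytometry.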
HTT cytoprotect: cytoprotection in Huntington HTT-Q103 PC12 cell model | AID 1471 | PC12 HTT-Q103 induced, cytoprotection, ATP luminescence, 40 h | Potency, µM (titrated, usually from 56.4 µM), for the others: cytoprotection (ATP increase), actives largely listed as activators | 230,000 tested, 0.14% active; further: potency means the concentration at half of the fitted maximal effect; % of control where 0% means no effect; nearly all actives have a fitted effect of over 45% in size
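Stable PC12 Q103-GFP cells in serum-supplemented, phenol red-free DMEM; induction by tebufenozide at 100 nM final; compound dose series; cell viability quantified luminescently from ATP.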
PNC assembly inh: perinucleolar compartment assembly inhibition | 140,000 tested, 3.1% active | activity change (PNC), negative = inhibition, % at 10 µM | PC3M PTB-GFP, PNC prevalence imaging, 16 h; hits give low values;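 active means readout at or below -70, meaning at least 70% loss of cells showing the perinucleolar compartment, a nuclear body marking cancer cells; inconclusive means readout between -30 and a set limit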;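 further: plate controls were DMSO wells for no effect and camptothecin positive control wells for full effect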
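Compounds are pinned in duplicate onto adhered PC3M cells stably expressing GFP-tagged PTB and incubated 16 h at 37 C. Cells are then fixed, nuclei stained with Hoechst, and PNC-positive cells counted.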
* marks the source's active call; other numbers are inactive results; ? = inconclusive; . = not tested or not shown; [ ] = another dose, or the depositor's remark. The entries come from a sample that favours hits as a whole. Unless noted, the call rests on the fitted dose curve; in most records, active means well fitted curve in the direction sought with a large enough effect; inconclusive means small, poorly fitted or top-dose-only effect, or another doubt; inactive means no such curve, though single readings can be large; an effect the other way counts as inactive or inconclusive.

SMILES | HTT aggregate | HTT cytoprotect | PNC assembly inh
CC(NC(=O)c1ccc(Cl)c(Cl)c1)c1ccc(-c2ccccc2)cc1 (configuration not stated) | -4%[9.22 µM] | 18%[10 µM] | .
NS(=O)(=O)c1ccc(NC=C2C(=O)OC3(CCCCC3)OC2=O)cc1 | 1% | -9% | -23
Cc1cccc(NC(=S)NCCc2c[nH]c3ccccc23)c1 | 11µM* | 9%[10 µM] | -1
COC(=O)COc1ccc(S(=O)(=O)N2CCCCCC2)cc1 | -28% | -54% | .
COC(=O)C(C)Sc1nnc(SC(C)C(=O)OC)s1 (configuration not stated) | -24% | 13% | 8
CCCc1cc(-c2[nH]ncc2-c2ccc3c(c2)OCCCO3)c(O)cc1OC | ? | -16% | -16
Cn1nc(C(F)(F)F)c(/C=N/OC(=O)c2ccccc2Cl)c1SCc1ccccc1Cl | 10µM* | -48%[10 µM] | -28
COc1ccc(CNC(=O)CN(C(=O)CCC(=O)Nc2ccccn2)c2ccccc2OC)cc1 | . | -14% | 5
Cn1c(=O)[nH]c(=O)c2c1nc(CN1CCN(c3ccc(F)cc3)CC1)n2CCCc1ccccc1 | 9% | -40% | 131
O=S(=O)(Nc1ccc2c(c1)OCCO2)c1ccc(Br)s1 | 13µM* | -14% | 11
Cc1ccc2[nH]c(=O)c(CN(Cc3ccccc3)Cc3nnnn3C3CCCC3)cc2c1 | ? | -12%[10 µM] | -93*
CCC(=O)Oc1c(C(=O)CC)cc2c(C)cc(=O)oc2c1C | 13µM* | . | ?
COC(=O)CC1COc2ccccc2N1C(=O)c1cccc(C(F)(F)F)c1 (configuration not stated) | 7% | 8%[10 µM] | .
O=C(NC1CCCC1)C(c1cccnc1)N(C(=O)c1csnn1)C1CCCC1 (configuration not stated) | 2% | 27%[1.9 µM] | 6
CCCCOc1ccc(C(=O)NNC(=S)NC(=O)CC)cc1 | ? | 4%[10 µM] | ?
Cc1cccc(-c2nc(C#N)c(NCc3ccco3)o2)c1 | -6%[9.22 µM] | 17%[10 µM] | .
COc1cc(NC(=O)c2c(-c3ccccc3Cl)noc2C)c2ncccc2c1 | . | -1% | .
O=C(c1cccc(Cl)c1)N1CCN(c2ccccn2)CC1 | 4% | 5% | 19
CCOC(=O)/C=C1/N(C)c2ccccc2C1(C)C | -8%[9.22 µM] | -8%[10 µM] | .
CCOC(=O)c1[nH]c(C)c(/C=N/O)c1C | ? | -13%[10 µM] | -115*
COc1ccccc1OCCCn1cc(C#N)c2ccccc21 | ? | -34%[10 µM] | -82*
CC(=O)Nc1ccc(Oc2ccccc2)cc1 | -3%[9.22 µM] | -11%[10 µM] | .
CC(=O)Nc1cc(N2C(=O)CCC2=O)ccc1Cl | 6% | 3% | -82*
COc1ccc2c(c1)sc1nc(-c3ccccc3)cn12 | 4% | -132% | -96*
Cn1c(=O)c(=O)n(C)c2cc(S(=O)(=O)Nc3ccc4c(c3)OCCO4)ccc21 | -16% | -6%[1.9 µM] | ?
SMILES | HTT aggregate | HTT cytoprotect | PNC assembly inh
CC1=C(C(=O)OCc2ccc3c(c2)OCO3)C(c2ccccc2)NC(=O)N1 (configuration not stated) | 2.8µM* | 16% | 6
COc1cc2c(cc1NC(=O)C(C)N1CCN(S(=O)(=O)c3ccccc3[N+](=O)[O-])CC1)oc1ccccc12 (configuration not stated) | 5%[1.84 µM] | -2% | ?
O=C(Nc1ccc(F)cc1F)c1ccccc1-c1ccccc1 | 4% | 5%[10 µM] | -10
Cc1nn2c(-c3ccncc3)nnc2c2ccccc12 | -1% | 12%[10 µM] | -5
COc1ccc(/C(C)=N/NC(=O)c2ccc(CSc3cccc4cccnc34)cc2)cc1OC | -4% | -15% | -8
C[C@H](NC(=O)Cn1cncn1)c1ccccc1 | 11% | -13% | -100*
CCCCC1(C)NC(=S)N2N1C(=S)NC2(C)CCCC (configuration not stated) | -11%[9.22 µM] | 1%[10 µM] | .
O=C(Nc1ccc(N2CCN(C(=O)c3cccs3)CC2)c(Cl)c1)c1ccco1 | -26% | -1%[10 µM] | ?
COc1ccc(N=c2cc(-c3ccc(OC)cc3)oc3ccccc23)cc1 | -24% | -1%[10 µM] | ?
COC(=O)C1C(=O)c2c([nH]c(C(=O)OC3CCCCCC3)c2C)CC1C (configuration not stated) | 0.001µM* | . | -6
CCCCC/C=N/NC(=O)c1[nH]c2ccc([N+](=O)[O-])cc2c1C | 12%[9.22 µM] | -2%[10 µM] | .
Cn1cccc1C(=O)NC(=O)CSc1cccc[n+]1[O-] | 16% | -13% | -95*
C=CCNC(=S)Nc1cccc2ccccc12 | 6% | 12%[10 µM] | -96*
O=C(CCc1ccccc1)Nc1ccc2c(c1)OCCO2 | -2% | -16% | -15
CCOc1ccc2nc(SC3CC(=O)N(c4ccc(OC)cc4)C3=O)sc2c1 (configuration not stated) | ? | -111% | 51
CCCCNC(=O)CSc1nnc(-c2ccc(S(=O)(=O)N3CCCC3)cc2)n1C | -15% | 18%[10 µM] | -100*
CC(=O)c1cccc(NC(=O)C(OC(=O)c2cccc(S(=O)(=O)N(C)c3ccccc3)c2)c2ccccc2)c1 (configuration not stated) | -3% | ? | 35
Cc1ccc(/C=N/Nc2cn[nH]c(=O)n2)o1 | 2% | ? | .
CSc1ccc(/C=N/N2CCN(C)CC2)cc1 | 6% | 6%[10 µM] | .
N#C/C(=C/c1ccc([N+](=O)[O-])cc1)C(N)=O | 19% | -7% | .
O=C(NC1CCCCC1)C(c1cccnc1)N(C(=O)c1csnn1)C1CCCC1 (configuration not stated) | 10% | 8%[10 µM] | -100*
O=C(CCc1ccc(S(=O)(=O)N2CCOCC2)cc1)N/N=C/c1cccc(O)c1 | 0% | 23%[10 µM] | -12
Clc1ccc(C[n+]2cc(-c3ccccc3)n3c2CCCCC3)c(Cl)c1 | 11µM* | -48%[10 µM] | .
COCC(=O)N1CCC2(CC1)CCN(C(=O)Nc1ccc(OC)cc1)CC2 | . | -19% | .
Cc1cc(C)nc(Sc2c(F)c(F)c(C(F)(F)F)c(F)c2F)n1 | 8% | -2% | 3
SMILES | HTT aggregate | HTT cytoprotect | PNC assembly inh
COc1ccc(C(=O)n2cc(C(=O)c3cc(C)ccc3O)cn2)cc1 | 32µM* | 3%[10 µM] | ?
COc1ccccc1CN(Cc1cc2c(C)ccc(C)c2[nH]c1=O)Cc1nnnn1Cc1ccco1 | ? | -2%[1.9 µM] | 19
CC1=NC(C)(C)Cc2cc(C)c(C)cc21 | 4%[9.22 µM] | 6%[10 µM] | .
COCCOC(=O)C1=C(N)Oc2c(oc(CO)cc2=O)C1c1c(F)cccc1Cl (configuration not stated) | 26% | -24% | 30
Clc1ccc2c(c1)[C@H]1OCC[C@H]1[C@@H](c1ccco1)N2 | 1% | 3%[10 µM] | 60
CN(C)CCNS(=O)(=O)c1ccc(Cl)cc1 | 12% | -14%[0.074 µM] | -100*
CN(C)CCNC(=O)/C=N/O | -10% | 22%[1.9 µM] | -89*
O=C(Cn1nnc(N2CCCC2)n1)N/N=C/c1ccc(Cl)cc1 | -2%[9.22 µM] | 5%[10 µM] | .
Cc1ccc(NC(=O)NCCCN2CCOCC2)cc1 | -3% | 0%[0.074 µM] | ?
Cc1ccc(Cc2nc(-c3cccnc3)no2)cc1 | -5% | 11%[10 µM] | -27
Cc1oc(-c2ccccc2Cl)nc1CSCC(=O)N1CCCC1 | -10% | 13%[10 µM] | -109*
Cc1cc(Cl)ccc1OC(C)C(=O)Nc1ccccc1N1CCOCC1 (configuration not stated) | ? | 14%[10 µM] | -104*
COc1cc2ncnc(NCc3ccco3)c2cc1OC | -18%[9.22 µM] | -5% | .
COc1ccccc1-c1cc(Nc2ccn[nH]2)ncn1 | . | -123% | .

Screening data as filed in PubChem BioAssay.
